# Compounds without any hit were thinned out: in the full panel of roughly 83,000, 20% have a hit.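 Growth was measured after 48 h exposure to one concentration of compound in 96-well plates. Values under 10 count as active.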 Values without a mark were called inactive. Active and inactive are the calls of the source.
# Legend:
# Test in all cases: NCI-60 one-dose screen, 48 h (100 = growth as untreated, 0 = no growth, -100 = all killed)
# Details in all cases: 10 µM unless noted
# BT-549 breast = test system: BT-549 breast
# MDA-MB-435 melanoma = test system: MDA-MB-435 melanoma
# SW-620 colon = test system: SW-620 colon
# MCF7 breast = test system: MCF7 breast
# HCT-116 colon = test system: HCT-116 colon
# KM12 colon = test system: KM12 colon
# HCC-2998 colon = test system: HCC-2998 colon
SMILES,growth (BT-549 breast),growth (MDA-MB-435 melanoma),growth (SW-620 colon),growth (MCF7 breast),growth (HCT-116 colon),growth (KM12 colon),growth (HCC-2998 colon)
O=C(/C(=C/c1ccc([N+](=O)[O-])cc1)c1ccccc1)c1ccccc1,15.5%,10.9%,11.7%,26.4%,6.38% (active),19.6%,–
O=C(Nc1ccc(Cl)cc1Cl)Nc1ccc(-c2cccnc2)cc1N1CCC(CO)CC1,66.6%,21.4%,17.6%,20%,18.1%,25.3%,35.2%
COc1cc(/C=C/C(=O)c2ccc(F)cc2)ccc1OCCCCCOc1cc2c(cc1OC)C(=O)N1CCCC1C=N2 (stereo not given),-58% (active),-87.5% (active),-46.6% (active),16%,-23.9% (active),-63.4% (active),–
CSc1nc2c(c(=O)n1C)C(c1ccccc1)C1=C(N2)/C(=C/c2ccccc2)CCC1 (stereo not given),37.9%,4.1% (active),47.1%,56.7%,39.5%,71.4%,71.4%
N#Cc1ccc(NC(=O)Nc2ccc(Oc3ccc(NC(=O)Nc4ccc(C#N)cc4)cc3)cc2)cc1,-15.5% (active),35.6%,15.8%,20.5%,5.73% (active),9.37% (active),–
c1ccc(-c2nn[nH]n2)c(-c2ccc(CN3CCN(c4nsc5ccccc45)CC3)cc2)c1,106%,92.2%,88.7%,85.6%,76.9%,101%,–
Cc1cc2c(C#N)n3c(c2cc1C)C(=O)C(c1ccccc1)Oc1ccccc1-3 (stereo not given),17%,0.71% (active),47.3%,68.2%,12.8%,15.2%,–
CC/C=C\C=C/C(=O)N/C=C/CC1Cc2cccc(O)c2C(=O)O1 (stereo not given),75.2%,-52.1% (active),26.9%,67.3%,33.8%,42.1%,–
O=[N+]([O-])c1ccc2c(c1)S(=O)c1cc([N+](=O)[O-])ccc1N2,102%,106%,95.8%,99.2%,94%,102%,104%
O=C(Nc1ccc(Cl)cc1)Nc1ccc(Nc2nncc3ccccc23)cc1,15.7%,13.7%,27%,5.46% (active),15.2%,18.9%,30.7%
c1ccc(-c2nnc(Nc3nnc(-c4ccccc4)s3)s2)cc1,106%,106%,98%,67.6%,97.9%,113%,108%
O=C(Nc1ccc(Oc2ccc(NC(=O)Nc3ccc([N+](=O)[O-])cc3)cc2)cc1)Nc1ccc([N+](=O)[O-])cc1,-21.5% (active),5.67% (active),10.8%,-7.4% (active),-6.3% (active),-5.89% (active),–
CCCCCCC/C(=N\N=C(N)N)c1ccc(O)cc1,46.9%,41.6%,49%,-21.8% (active),18.3%,48.8%,-77% (active)
CCCCSc1cc(C)nc(N)n1,88.8%,97.2%,97.8%,94.5%,90.7%,98.8%,–
N#Cc1cccc(/C=C(/C(=O)c2ccccc2)c2ccccc2)c1,26.7%,8.38% (active),7.39% (active),9.11% (active),25.6%,22.3%,–
CCOC(=O)c1c(C)c(C(=O)OCC)n(C)c1C,91.5%,101%,94.5%,127%,97.9%,112%,110%
Clc1ccc(CCC(Cn2ccnc2)Sc2c(Cl)cccc2Cl)cc1 (stereo not given),52%,53.9%,65.2%,–,23.2%,51.8%,56.6%
Nc1nc2ncc(CCNc3ccc(C(=O)NC(CCC(=O)O)C(=O)O)cc3)nc2c(=O)[nH]1 (stereo not given),114%,112%,103%,112%,107%,110%,–
NC(N)=N/N=C(/c1ccccc1)c1ccc(Cl)cc1,70.2%,-54.4% (active),47.6%,11.3%,24.9%,28.3%,–
COc1cc(/C=C2\CCC/C(=C\c3ccc(OCC4CO4)c(OC)c3)C2=O)ccc1OCC1CO1 (stereo not given),30.3%,-32.3% (active),-23% (active),-6.99% (active),-54.7% (active),-0.568% (active),–
COC1CC2CCC(C)C(O)(O2)C(=O)C(=O)N2CCCCC2C(=O)OC(C(C)CC2CCC(O)C(OC)C2)CC(=O)C(C)C=C(C)C(O)C(OC)C(=O)C(C)CC(C)/C=C/C=C/C=C1C (stereo not given),32.5%,43.6%,64.5%,–,49.5%,69.8%,50.4%
CCOC(=O)/C(=C/c1ccccc1)C(=O)c1ccccc1,73.4%,50.8%,70.9%,41.1%,39.4%,67.1%,–
CCCc1cc(=O)n2c(C(=O)Nc3ccccc3OC)c(C(=O)Nc3ccc(F)cc3)sc2n1,-14.2% [30 µM] (active),65.8% [30 µM],64.1% [30 µM],52.7% [30 µM],27.2% [30 µM],76.6% [30 µM],–
Cc1cc(N2CCOCC2)nc(N2CCOCC2)n1,73.6%,96.4%,102%,90.7%,92.2%,107%,–

SMILES,growth (BT-549 breast),growth (MDA-MB-435 melanoma),growth (SW-620 colon),growth (MCF7 breast),growth (HCT-116 colon),growth (KM12 colon),growth (HCC-2998 colon)
CCCc1nn(C)c2c(=O)[nH]c(-c3cc(S(=O)(=O)N4CCN(C)CC4)ccc3OCC)nc12,94.5%,100%,115%,–,98.8%,103%,108%
CC1(C)OC(=O)C(=Cc2ccccc2Br)C(=O)O1,107%,98%,96.2%,102%,79.3%,108%,–
CC(=O)O[C@H]1C(=O)[C@@]2(C)C([C@H](OC(=O)c3ccccc3)[C@]3(O)C[C@H](OC(=O)[C@H](O)[C@@H](NC(=O)c4ccccc4)c4ccccc4)C(C)=C1C3(C)C)[C@]1(OC(C)=O)CO[C@@H]1C[C@@H]2O (stereo not given in full),30.5%,-11.5% (active),43.4%,–,7.81% (active),9.05% (active),-22.4% (active)
O=C(/C(=C/c1cccc([N+](=O)[O-])c1)c1ccccc1)c1ccccc1,33.1%,7.47% (active),10.9%,26.7%,8.24% (active),18.3%,–
COc1cc(OC)c2cc(C(=O)O)c(=O)oc2c1,77.5%,76.8%,103%,94.2%,103%,114%,–
C/C(=N/N=C(N)N)c1ccc(N)cc1,70.1%,49%,97%,81.3%,103%,96%,–
CO[C@H]1/C=C/O[C@@]2(C)Oc3c(C)c(O)c4c(O)c(c(/C=N/N5C(C)CN(Cc6ccccc6)CC5C)c(O)c4c3C2=O)NC(=O)/C(C)=C\C=C\[C@H](C)[C@H](O)[C@@H](C)[C@@H](O)[C@@H](C)[C@H](OC(C)=O)[C@@H]1C (stereo not given in full),125%,86.6%,80.1%,44.6%,37.9%,52.6%,–
COc1cc2c(-c3nc4cc(Cl)c(F)cc4s3)cc(=O)oc2c(C)c1OC,-81.8% (active),-57.8% (active),-58.3% (active),-57.8% (active),-2.68% (active),-89.7% (active),–
CCC(C)(C)C(=O)O[C@H]1C[C@@H](C)C=C2C=C[C@H](C)[C@H](CC[C@@H]3C[C@@H](O)CC(=O)O3)[C@H]21,84%,68.8%,61.2%,–,20.4%,90.7%,71.9%
COc1cc([C@@H]2c3cc4c(cc3C(O[C@@H]3O[C@@H]5CO[C@@H](c6cccs6)OC5[C@H](O)[C@H]3O)C3COC(=O)[C@@H]32)OCO4)cc(OC)c1O (stereo not given in full),-20.3% (active),-21.1% (active),-8.91% (active),–,-56.7% (active),-45.9% (active),-76.4% (active)
N#Cc1c2ccccc2c2n1-c1ccccc1OC(c1ccccc1)C2=O (stereo not given),9.32% (active),24.1%,56.9%,72.4%,11.3%,16%,–
Cc1ccc(C(C)C)cc1NC(=O)Nc1ccc([N+](=O)[O-])cc1,-1.5% (active),11%,10.5%,-10.2% (active),-23.2% (active),2.72% (active),–
C/C(=N\N1CC(=O)NC1=O)c1ccc([N+](=O)[O-])o1,100%,88.5%,97.2%,85.6%,106%,96.3%,–
COc1cc(C2=NN(C(C)=O)C(c3ccc(OC(C)=O)cc3OC(C)=O)O2)c(OC(C)=O)c2ccccc12 (stereo not given),23.8%,28.8%,30.9%,14.1%,14.4%,22.3%,–
CC[C@@H]1OC(=O)[C@H](C)[C@@H](O[C@H]2C[C@@](C)(OC)[C@@H](O)[C@H](C)O2)[C@H](C)[C@@H](O[C@@H]2O[C@H](C)C[C@H](N(C)C)[C@H]2O)[C@](C)(O)C[C@@H](C)[C@@H]2N[C@@H](COCCOC)O[C@H]([C@H]2C)[C@]1(C)O,92.2%,106%,111%,–,85.6%,126%,98.9%
O=C(Nc1nc(-c2ccc(Cl)cc2)cs1)c1cc(O)c(O)c(O)c1,24.6%,41%,25.3%,28.3%,17.7%,51.3%,–
NC(=O)NN=C(C1CC1)C1CC1,106%,105%,98.6%,92.9%,102%,104%,–
COc1ccc(OC)c(NC(=O)c2cc3oc4ccccc4c3cc2O)c1,89.1%,105%,104%,83.3%,106%,99.5%,–
Cc1c(NCc2nnc3n(Cc4ccccc4)c(=O)c4c5c(sc4n23)CCCC5)c(=O)n(-c2ccccc2)n1C,91.7%,73.5%,103%,85.1%,88.1%,98.8%,–
NS(=O)(=O)c1ccc(NC2=C(Cl)C(=O)c3ccccc3C2=O)cc1,84.4%,124%,95%,72.8%,65%,123%,–
COc1cc(/C=C/C(=O)c2c(-c3ccc(F)cc3)nc3sc(C)nn23)cc(OC)c1OC,12%,11.9%,19.2%,14.3%,14.7%,21.8%,–
O=C(Nc1nc(-c2ccccc2)cs1)c1cc(O)c(O)c(O)c1,46%,61%,39.7%,58.4%,25.9%,64.7%,–
Cn1c(=O)c2nc(SCc3ccccc3)n(C)c2n(C)c1=O,107%,113%,106%,106%,98.9%,104%,–
COc1ccc(-c2c(N)noc2-c2cc(OC)c3c(c2)OCCO3)cc1,20.4%,-7.52% (active),27%,–,0.565% (active),0.643% (active),18.9%

# Source: PubChem BioAssay (NCI)
